# In all, about 16,000 sequences were measured (“rpm ratio (pull-down/input)”: median about 0.94, highest 2% from about 1.7 on). What follows is part of a selection rich in the highest values, with near analogues and random picks from the rest.
# Target: T1, MBP-FoxP1dN (Mus musculus, UniProt P58462 326-579)
# T1 sequence: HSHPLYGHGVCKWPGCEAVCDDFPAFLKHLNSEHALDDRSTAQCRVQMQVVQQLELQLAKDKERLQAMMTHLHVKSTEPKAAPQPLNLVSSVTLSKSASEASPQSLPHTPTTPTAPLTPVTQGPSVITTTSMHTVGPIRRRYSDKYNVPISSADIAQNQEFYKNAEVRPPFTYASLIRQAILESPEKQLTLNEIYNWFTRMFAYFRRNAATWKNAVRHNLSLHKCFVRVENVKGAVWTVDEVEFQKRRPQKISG
# Test: PD-seq (MBP pull-down with sequencing); 20 mM Tris-HCl pH 7.5, 100 mM NaCl, 1.5 mM MgCl2, 0.4 uM protein, 0.1 uM dsDNA library, 30 min, room temperature, amylose pull-down; high values mean tight binding
# Details: protein: recombinant; tags: His6-MBP; chain copies: 2; dsDNA, one strand shown
# Outline: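 Protein and DNA were mixed at 0.4 µM and 0.1 µM and held for 30 min at room temperature in Tris pH 7.5 buffer with NaCl and MgCl2; the protein was a His6-MBP-tagged, N-terminally truncated mouse FoxP3 or FoxP1 fragment from E. coli, and the DNA a Klenow-filled double-stranded degenerate library. Amylose resin captured the complexes, which were washed three times. Binding is read as reads-per-million enrichment of pull-down versus input after Illumina sequencing, with replicates pooled.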
row,Sequence,binding signal
1,GATGATTGTTCTCCCAGCTGATGAATTGAGGCTGTCGAGTAAACAAATTTTCCTAATCTTTCTGTTCAAGCGCCATCTAC,0.891 RPM ratio (pull-down/input)
2,GATGATTGTTCTCCCAGCTGATGAATTAATTCAATCGAGTAAACAAATTTTCCTAATCTTTCTGTTCAAGCGCCATCTAC,0.961 RPM ratio (pull-down/input)
3,GATGATTGTTCTCCCAGCTGATGAATTTACAACATCGAGTAAACAAATTTTCCTAATCTTTCTGTTCAAGCGCCATCTAC,1.67 RPM ratio (pull-down/input)
4,GATGATTGTTCTCCCAGCTGATGAATTGGTTATTTCGAGTAAACAAATTTTCCTAATCTTTCTGTTCAAGCGCCATCTAC,1.13 RPM ratio (pull-down/input)
5,GATGATTGTTCTCCCAGCTGATGAATTAACAGACTCGAGTAAACAAATTTTCCTAATCTTTCTGTTCAAGCGCCATCTAC,0.866 RPM ratio (pull-down/input)
6,GATGATTGTTCTCCCAGCTGATGAATTTTATACATCGAGTAAACAAATTTTCCTAATCTTTCTGTTCAAGCGCCATCTAC,1.09 RPM ratio (pull-down/input)
7,GATGATTGTTCTCCCAGCTGATGAATTATTTACCTCGAGTAAACAAATTTTCCTAATCTTTCTGTTCAAGCGCCATCTAC,1.86 RPM ratio (pull-down/input)
8,GATGATTGTTCTCCCAGCTGATGAATTCTCCCTCTCGAGTAAACAAATTTTCCTAATCTTTCTGTTCAAGCGCCATCTAC,0.869 RPM ratio (pull-down/input)
9,GATGATTGTTCTCCCAGCTGATGAATTATGTAAATCGAGTAAACAAATTTTCCTAATCTTTCTGTTCAAGCGCCATCTAC,1.47 RPM ratio (pull-down/input)
10,GATGATTGTTCTCCCAGCTGATGAATTTTTGACGTCGAGTAAACAAATTTTCCTAATCTTTCTGTTCAAGCGCCATCTAC,0.91 RPM ratio (pull-down/input)
11,GATGATTGTTCTCCCAGCTGATGAATTAATCTAATCGAGTAAACAAATTTTCCTAATCTTTCTGTTCAAGCGCCATCTAC,1.1 RPM ratio (pull-down/input)
12,GATGATTGTTCTCCCAGCTGATGAATTATTTCAATCGAGTAAACAAATTTTCCTAATCTTTCTGTTCAAGCGCCATCTAC,1.11 RPM ratio (pull-down/input)
13,GATGATTGTTCTCCCAGCTGATGAATTAGTCTGGTCGAGTAAACAAATTTTCCTAATCTTTCTGTTCAAGCGCCATCTAC,0.822 RPM ratio (pull-down/input)
14,GATGATTGTTCTCCCAGCTGATGAATTTAGGACGTCGAGTAAACAAATTTTCCTAATCTTTCTGTTCAAGCGCCATCTAC,0.956 RPM ratio (pull-down/input)
15,GATGATTGTTCTCCCAGCTGATGAATTGAATGGTTCGAGTAAACAAATTTTCCTAATCTTTCTGTTCAAGCGCCATCTAC,0.852 RPM ratio (pull-down/input)
16,GATGATTGTTCTCCCAGCTGATGAATTTATTTGGTCGAGTAAACAAATTTTCCTAATCTTTCTGTTCAAGCGCCATCTAC,1.59 RPM ratio (pull-down/input)
17,GATGATTGTTCTCCCAGCTGATGAATTAATATTGTCGAGTAAACAAATTTTCCTAATCTTTCTGTTCAAGCGCCATCTAC,2.15 RPM ratio (pull-down/input)

row,Sequence,binding signal
1,GATGATTGTTCTCCCAGCTGATGAATTACTAATTTCGAGTAAACAAATTTTCCTAATCTTTCTGTTCAAGCGCCATCTAC,1.25 RPM ratio (pull-down/input)
2,GATGATTGTTCTCCCAGCTGATGAATTTGTTTTCTCGAGTAAACAAATTTTCCTAATCTTTCTGTTCAAGCGCCATCTAC,2.32 RPM ratio (pull-down/input)
3,GATGATTGTTCTCCCAGCTGATGAATTTCTATAATCGAGTAAACAAATTTTCCTAATCTTTCTGTTCAAGCGCCATCTAC,1.1 RPM ratio (pull-down/input)
4,GATGATTGTTCTCCCAGCTGATGAATTTAGTTTATCGAGTAAACAAATTTTCCTAATCTTTCTGTTCAAGCGCCATCTAC,1.89 RPM ratio (pull-down/input)
5,GATGATTGTTCTCCCAGCTGATGAATTGAGTGATTCGAGTAAACAAATTTTCCTAATCTTTCTGTTCAAGCGCCATCTAC,0.981 RPM ratio (pull-down/input)
6,GATGATTGTTCTCCCAGCTGATGAATTATCGTGTTCGAGTAAACAAATTTTCCTAATCTTTCTGTTCAAGCGCCATCTAC,1.08 RPM ratio (pull-down/input)
7,GATGATTGTTCTCCCAGCTGATGAATTTGGTGTATCGAGTAAACAAATTTTCCTAATCTTTCTGTTCAAGCGCCATCTAC,1.17 RPM ratio (pull-down/input)
8,GATGATTGTTCTCCCAGCTGATGAATTCTGTACATCGAGTAAACAAATTTTCCTAATCTTTCTGTTCAAGCGCCATCTAC,1.09 RPM ratio (pull-down/input)
9,GATGATTGTTCTCCCAGCTGATGAATTCTCCCAATCGAGTAAACAAATTTTCCTAATCTTTCTGTTCAAGCGCCATCTAC,0.958 RPM ratio (pull-down/input)
10,GATGATTGTTCTCCCAGCTGATGAATTCGCCGATTCGAGTAAACAAATTTTCCTAATCTTTCTGTTCAAGCGCCATCTAC,0.86 RPM ratio (pull-down/input)
11,GATGATTGTTCTCCCAGCTGATGAATTTTATTTTTCGAGTAAACAAATTTTCCTAATCTTTCTGTTCAAGCGCCATCTAC,1.96 RPM ratio (pull-down/input)
12,GATGATTGTTCTCCCAGCTGATGAATTAAATATTTCGAGTAAACAAATTTTCCTAATCTTTCTGTTCAAGCGCCATCTAC,1.14 RPM ratio (pull-down/input)
13,GATGATTGTTCTCCCAGCTGATGAATTTATTTCTTCGAGTAAACAAATTTTCCTAATCTTTCTGTTCAAGCGCCATCTAC,1.29 RPM ratio (pull-down/input)
14,GATGATTGTTCTCCCAGCTGATGAATTTTGTATATCGAGTAAACAAATTTTCCTAATCTTTCTGTTCAAGCGCCATCTAC,2.33 RPM ratio (pull-down/input)
15,GATGATTGTTCTCCCAGCTGATGAATTGCAGTTGTCGAGTAAACAAATTTTCCTAATCTTTCTGTTCAAGCGCCATCTAC,1.34 RPM ratio (pull-down/input)
16,GATGATTGTTCTCCCAGCTGATGAATTTCTATTGTCGAGTAAACAAATTTTCCTAATCTTTCTGTTCAAGCGCCATCTAC,1.91 RPM ratio (pull-down/input)
17,GATGATTGTTCTCCCAGCTGATGAATTCAATGAATCGAGTAAACAAATTTTCCTAATCTTTCTGTTCAAGCGCCATCTAC,0.93 RPM ratio (pull-down/input)

# Reference: article PMC12820563, “FoxP3 forms a head-to-head dimer in vivo and stabilizes its multimerization on adjacent microsatellites”
